“And” between values parts separate entries of the source, which are not always exact repeats. Equal entries are not always repeated. Inconclusive results are not listed. The source made the active and inactive calls. Calls follow the shape of the dose curve; as a rule, active = well fitted activation curve with a large enough effect; inconclusive = small, poorly fitted or top-dose-only effect; inactive = flat fitted curve, though single readings scatter.
assay: Extended Characterization of HPGD Inhibitors: PGE2 Assay in A549 Cells; details: PGE2 HTRF level, 16 h
Source text: The central role of HPGD is to inactivate prostaglandins such as prostaglandin E2 (PGE2) or prostaglandin D2 (PGD2). These prostaglandins are involved in a number of processes, including inflammation, differentiation, and cellular signaling, which makes HPGD an important target for pharmacological intervention. A number of prostaglandins of particular biological interest have been identified as substrates of HPGD. […] Over-production of PGE2 has been reported to promote tumor-associated neovascularization, cell proliferation, and tumor growth. […] In this orthogonal assay, we set out to measure if compounds were able to increase PGE2 production NIH Chemical Genomics Center [NCGC] NIH Molecular Libraries Probe Centers Network [MLPCN] MLPCN Grant: MH084681 Assay Submitter (PI): Structural Genomics Consortium
A549 cells, LNCaP cells or media were dispensed in 384-well plates (ProxiPlate-384 Plus, PerkinElmer, Shelton, CT) at 5,000 cells/9.9 uL/well using a CappAero384 multichannel pipette (Odense, Denmark). Separately on the plate, 10 uL of PGE2 calibration standards at a starting assay concentration of 5,000 pg/mL (1:2 dilution, 12-points, n = 1, prepared in media, Cisbio, Bedford, MA) were dispensed. Compounds (100 nL, final concentration range from 41.9 nM to 100 uM) were transferred using an ATS Acoustic Liquid Dispenser (EDC Biosystems, Fremont, CA). After being mixed using an automated liquid handler (CyBio, Jena, Germany), samples were incubated (37 deg C, 5% CO2, under a humidified atmosphere) for 16 hours. PGE2 labeled conjugates were added to each well, first 5 uL of PGE2-d2, followed by 5 uL of anti-PGE2-cryptate, centrifuged (1,500 rpm, 15 sec) and incubated (RT, protected from light) for 5 hours. Time-resolved fluorescence intensity (320 nm excitation, 615 and 665 nm emission) was measured using an Envision plate reader (PerkinElmer). Data was expressed as the ratio of 665 nm/615 nm emissions. Concentration (pg/mL) of samples were calculated from a 4-parameter logistic calibration curves of the PGE2 standards.

SMILES | Potency
Cc1cc(-c2nnc3n2CCCCC3)c(C)n1-c1ccc(F)cc1 | 0.662 µM (active)
Brc1cnc2nc(SCc3ccncc3)[nH]c2c1 | 0.833 µM (active)
COc1ccc(-n2cnc3cc(C(=O)N4CCCCC4)ccc32)cc1 | 0.662 µM (active)
Brc1cnc2nc(SCc3ccccn3)[nH]c2c1 | 5.9 µM (active)
CC(C)(C)n1cnc2cc(C(=O)N3CCCCC3)ccc21 | 2.09 µM (active)
Brc1cnc2nc(SCc3cccnc3)[nH]c2c1 | 8.33 µM (active)
CCCCn1cnc2cc(C(=O)N3CCCCC3)ccc21 | 2.96 µM (active)
CCOC(=O)c1ccc(-n2cnc3cc(C(=O)N4CCCCC4)ccc32)cc1 | 1.87 µM (active)
CCCCC[C@H](O)/C=C/[C@H]1[C@H](O)CC(=O)[C@@H]1C/C=C\CCCC(=O)O | 0.148 µM (active)
Cc1cc(-c2nnc3n2CCCCC3)c(C)n1-c1cccc(Cl)c1 | 0.59 µM (active)
Cc1ccc(-n2cnc3cc(C(=O)N4CCCCC4)ccc32)cc1 | 0.469 µM (active)
N#Cc1ccc(CSc2nc3ncc(Br)cc3[nH]2)cc1 | 0.332 µM (active)
COc1ccccc1-n1cnc2cc(C(=O)N3CCCCC3)ccc21 | 16.6 µM (active)
Cc1ccc(-n2c(C)cc(-c3nnc4n3CCCCC4)c2C)cc1 | 0.166 µM (active)
Cc1cccc(-n2cnc3cc(C(=O)N4CCCC4)ccc32)c1 | 1.87 µM (active)
Cc1cccc(-n2cnc3cc(C(=O)N4CCCC(C(F)(F)F)C4)ccc32)c1 (stereo not given) | 1.32 µM (active)
Cc1cc(-c2nnc3n2CCCCC3)c(C)n1-c1ccncc1 | 33.2 µM (active)
Cc1cc(-c2nnc3n2CCCCC3)c(C)n1-c1ccc(Br)cc1 | 0.59 µM (active)
Cc1cccc(-n2cnc3cc(C(=O)N4CCCC(C)(C)C4)ccc32)c1 | 0.743 µM (active)
Cc1cc(-c2nnc3n2CCCCC3)c(C)n1-c1cccc(C#N)c1 | 2.64 µM (active)

SMILES | Potency
Cc1cc(-c2nnc3n2CCCCC3)c(C)n1-c1ccccn1 | 26.4 µM (active)
O=[N+]([O-])c1cccc(CSc2nc3ncc(Br)cc3[nH]2)c1 | 0.418 µM (active)
O=[N+]([O-])c1ccc(CSc2nc3ncc(Br)cc3[nH]2)cc1 | 0.235 µM (active)
Clc1cccc(CSc2nc3ncc(Br)cc3[nH]2)c1 | 0.296 µM (active)
c1ccc(-n2cc(-c3nnc4n3CCCCC4)c3ccccc32)cc1 | 1.66 µM (active)
COc1cccc(-n2cnc3cc(C(=O)N4CCCCC4)ccc32)c1 | 0.833 µM (active)
O=C(c1ccc2c(c1)ncn2-c1cccc(C(F)(F)F)c1)N1CCCCC1 | 2.64 µM (active)
N#Cc1cccc(CSc2nc3ncc(Br)cc3[nH]2)c1 | 7.43 µM (active)
CN1CC[C@@H](c2c(O)cc(O)c3c(=O)cc(-c4ccccc4Cl)oc23)[C@@H](O)C1 | 3.32 µM (active)
Cc1cc(-c2nnc3n2CCCCC3)c(C)n1-c1ccccc1 | 372 nM (active) and 2.64 µM (active)
Clc1ccc(CSc2nc3ncc(Br)cc3[nH]2)cc1 | 16.6 µM (active)
Cc1cccc(-n2cnc3cc(C(=O)N4CCC(Br)CC4)ccc32)c1 | 1.18 µM (active)
CC(C)(C)c1cccc(-n2cnc3cc(C(=O)N4CCCCC4)ccc32)c1 | 18.7 µM (active)
CC(C)c1cccc(-n2cnc3cc(C(=O)N4CCCCC4)ccc32)c1 | 2.35 µM (active)
Cc1cccc(-n2cnc3cc(C(=O)N4CCCCC4)ccc32)c1 | 0.469 µM (active)
O=[N+]([O-])c1ccccc1CSc1nc2ncc(Br)cc2[nH]1 | 0.148 µM (active)
CC(C)(C)c1ccc(-n2cnc3cc(C(=O)N4CCCCC4)ccc32)cc1 | 20.9 µM (active)
COc1ccc(CSc2nc3ncc(Br)cc3[nH]2)cc1F | 7.43 µM (active)
Cc1cccc(-n2cnc3cc(C(=O)N4CCCCCC4)ccc32)c1 | 2.96 µM (active)
N#Cc1ccccc1CSc1nc2ncc(Br)cc2[nH]1 | 372 nM (active) and 7.43 µM (active) and 743 nM (active)
